{"source": "the supplement of paper PMC6555819", "data": [{"test_system": "RXRa homodimer (NR concentration 180 nM)", "experiment": "PBM binding z-score (relative to random genomic background probes); higher = stronger binding; sequences stand for … in GC…GCGATTGACAGCGTAGAATGAAGG", "procedure,_shortened": "(§1)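 Antibodies against each partner of ligand-free nuclear receptor dimers (one per run) detected binding on custom Agilent 4×180K protein-binding microarrays after 1 h incubation. The double-stranded probes had 34-nt variable regions carrying direct-repeat seeds, single-nucleotide variants, half-site ablations and random human genomic background sequences. Binding z-scores, from regression-normalized fluorescence, use the random background probes as reference.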", "values": [{"sequence": "TTTAGCAGGCCAGAGGGTCACTCAAGAGGTACGG", "PBM binding z-score": 2.32}, {"sequence": "AGAACGAGGTTAAGATCAGGGAAACAGAATACAT", "PBM binding z-score": 2.45}, {"sequence": "ATCTCTATGTAAGACTCAGTTCAGTGAAGAACGC", "PBM binding z-score": -0.183}, {"sequence": "CAAACTAGATCACGAAAGGTCAAAGTCGAATGAC", "PBM binding z-score": 6.64}, {"sequence": "ATCTCTTGGTAACCAAGTTCAGTGAATGCCGAAC", "PBM binding z-score": 0.509}, {"sequence": "TCTAGCAGGCCGGAGGGTCACTCAAGAGGTACGG", "PBM binding z-score": 2.13}, {"sequence": "CTACCAAGGTGAACAAGGTCGTTGATTACTATTC", "PBM binding z-score": 1.91}, {"sequence": "CAAACTAGGTCAAGAGTTCAAAGTCCGCTTCCCG", "PBM binding z-score": 5.58}, {"sequence": "GATACATGGTCAAGGCCAGAGTACGCGTATTGAT", "PBM binding z-score": 0.439}, {"sequence": "AGTCAAAGTTCATCTATGTAACGTAAGATATGCT", "PBM binding z-score": 4.74}, {"sequence": "TTACCAGGGTGAGCTGAGGTCGTTGATCCAACTC", "PBM binding z-score": 1.37}, {"sequence": "ACTAGCAGGCCATGGGTCACTCAAGATTAGTCCG", "PBM binding z-score": 1.75}, {"sequence": "CCTACTGGGCCACGAAAGGTTATTGATTCAGTGA", "PBM binding z-score": 1.2}, {"sequence": "CCAGATAGGTGAGAAGGTAACTCAGCCTCGATTA", "PBM binding z-score": 0.44}, {"sequence": "CCTAGCAGGCCAGGGTCAATCAAGCATTTCGCTT", "PBM binding z-score": 4.06}, {"sequence": "GCTGCTAGGTCAATTGATGGTCAGCTAAAGCTCG", "PBM binding z-score": 1.95}, {"sequence": "ACTAGCAGGCCAAGGGGCACTCAAGATTAGTCCG", "PBM binding z-score": 0.366}, {"sequence": "GCGCGGAGGACAAGGTCAGAGCTTTGTCCGTAGA", "PBM binding z-score": 2.43}]}, {"test_system": "THRa:RXRa (NR concentration 90 nM, RXRa partner concentration 90 nM)", "experiment": "PBM binding z-score (relative to random genomic background probes); higher = stronger binding; sequences stand for … in GC…GCGATTGACAGCGTAGAATGAAGG", "procedure,_shortened": "as §1", "values": [{"sequence": "ACATGTAGGTTATCGGGTCATTCAGTTTGCGCAT", "PBM binding z-score": 3.32}, {"sequence": "CCTACTGAGCCATCAGGTCATTGATATCAACGTT", "PBM binding z-score": 3.37}, {"sequence": "GCTATTAGTTGAAAGGGCCACCGAATGATTCTCG", "PBM binding z-score": 0.0196}, {"sequence": "TCTATTTGTTGAAGGGCAACCGACGAGTCCGTTT", "PBM binding z-score": 0.482}, {"sequence": "TGAATGAGGTCATAAGATCAGGGAACGTTGCAAA", "PBM binding z-score": 3.85}, {"sequence": "ATCTCTTGGTAAAGATAGTTCAGTGAATGCAAAT", "PBM binding z-score": 0.575}, {"sequence": "ATCTCTAGGTAGCAAGTTCAGTGAAAGAGAGGAC", "PBM binding z-score": 0.972}, {"sequence": "ATCTCTAGGTAAAAGTCCAGTGAATCCCGAGGAT", "PBM binding z-score": 0.296}, {"sequence": "AGTCAAAGTTCATCTAGGAAACGTAAGATATGCT", "PBM binding z-score": 1.98}, {"sequence": "CCGAGCAGGTTATGGGGCATTCAGGCAACGGTGA", "PBM binding z-score": 0.573}, {"sequence": "CCGACTGGGGCATAAGGTTACCCTAAGCCAGCCC", "PBM binding z-score": 1.79}, {"sequence": "CCTTACAGGTCACTCCAGGTTATAGCATCGGAGT", "PBM binding z-score": 5.15}, {"sequence": "CGAAATAGGTCAAGGACAGTGAATCTCCGCACGC", "PBM binding z-score": 3.1}, {"sequence": "AGAACGAGGCCACGCTGAGTTGATAGCAGAGTAG", "PBM binding z-score": 1.02}, {"sequence": "CCTGCTAGGTCAATGGTAAGCTAAAGCAGCTCGC", "PBM binding z-score": 2.03}, {"sequence": "AGAATAAGGTTATACGTAGATCAGGGAAGAAAGT", "PBM binding z-score": 2.41}, {"sequence": "TCTATTAGTTGAAGGGCAACCGCCGAGTCCGTTT", "PBM binding z-score": 0.213}, {"sequence": "ATATCTAGGTAACCAAGTTCAGTGAATGCCGAAC", "PBM binding z-score": 1.58}, {"sequence": "CAGCCTAGGTCAGGTCCAGTATAGGAGGAACGTT", "PBM binding z-score": 1.68}, {"sequence": "TCGAGTAGGTTACCAATGGGGCATTAAGCTTTCT", "PBM binding z-score": -0.0215}, {"sequence": "TCTTGTAGATCAACAGGAGGCTAAGAAAGATCGA", "PBM binding z-score": -0.56}, {"sequence": "TTAGCAAGGTGAGCTGAGGTCGTTGATCCAACTC", "PBM binding z-score": 4.75}, {"sequence": "TTTAGCAGGCCAGAGGGTCACTCAAGAGGTACGG", "PBM binding z-score": 1.6}, {"sequence": "AGAACGAGGTTAAGATCAGGGAAACAGAATACAT", "PBM binding z-score": 2.36}, {"sequence": "ATCTCTATGTAAGACTCAGTTCAGTGAAGAACGC", "PBM binding z-score": 0.172}, {"sequence": "CAAACTAGATCACGAAAGGTCAAAGTCGAATGAC", "PBM binding z-score": 3.96}, {"sequence": "ATCTCTTGGTAACCAAGTTCAGTGAATGCCGAAC", "PBM binding z-score": 0.819}, {"sequence": "TCTAGCAGGCCGGAGGGTCACTCAAGAGGTACGG", "PBM binding z-score": 1.44}, {"sequence": "CTACCAAGGTGAACAAGGTCGTTGATTACTATTC", "PBM binding z-score": 3.2}, {"sequence": "CAAACTAGGTCAAGAGTTCAAAGTCCGCTTCCCG", "PBM binding z-score": 3.33}, {"sequence": "GATACATGGTCAAGGCCAGAGTACGCGTATTGAT", "PBM binding z-score": 0.149}, {"sequence": "AGTCAAAGTTCATCTATGTAACGTAAGATATGCT", "PBM binding z-score": 1.92}, {"sequence": "TTACCAGGGTGAGCTGAGGTCGTTGATCCAACTC", "PBM binding z-score": 4.67}, {"sequence": "ACTAGCAGGCCATGGGTCACTCAAGATTAGTCCG", "PBM binding z-score": 1.42}, {"sequence": "CCTACTGGGCCACGAAAGGTTATTGATTCAGTGA", "PBM binding z-score": 1.66}, {"sequence": "CCAGATAGGTGAGAAGGTAACTCAGCCTCGATTA", "PBM binding z-score": 0.177}, {"sequence": "CCTAGCAGGCCAGGGTCAATCAAGCATTTCGCTT", "PBM binding z-score": 3.05}, {"sequence": "GCTGCTAGGTCAATTGATGGTCAGCTAAAGCTCG", "PBM binding z-score": 2.22}, {"sequence": "ACTAGCAGGCCAAGGGGCACTCAAGATTAGTCCG", "PBM binding z-score": 0.0441}, {"sequence": "GCGCGGAGGACAAGGTCAGAGCTTTGTCCGTAGA", "PBM binding z-score": 2.89}]}]}
